D2 ag-1 – agonists of human D2 dopamine receptor; P14416; HEK293 T-REx D2 cells, calcium flux agonist mode; activation, % at 2 µM; 340,000 compounds, 0.53% hits; AID 485358;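 active = activation over 3 SD above normal in the single-dose calcium agonist read, cut at about 30% in these data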; note: 0% is about no effect
Target sequence (P14416 whole entry, looked up): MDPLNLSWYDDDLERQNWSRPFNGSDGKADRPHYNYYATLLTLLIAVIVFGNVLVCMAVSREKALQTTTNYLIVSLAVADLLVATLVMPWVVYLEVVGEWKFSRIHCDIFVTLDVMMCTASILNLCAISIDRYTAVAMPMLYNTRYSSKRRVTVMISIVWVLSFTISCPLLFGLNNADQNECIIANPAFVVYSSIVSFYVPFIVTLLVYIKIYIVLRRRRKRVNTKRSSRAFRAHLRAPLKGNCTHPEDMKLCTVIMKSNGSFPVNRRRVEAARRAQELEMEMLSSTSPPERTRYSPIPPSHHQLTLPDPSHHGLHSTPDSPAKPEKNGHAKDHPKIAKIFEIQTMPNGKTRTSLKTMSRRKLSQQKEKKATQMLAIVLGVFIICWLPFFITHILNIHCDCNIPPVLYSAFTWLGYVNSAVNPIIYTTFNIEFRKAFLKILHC
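Agonism is scored from calcium flux in a force-coupled, inducible HEK293 cell line expressing D2, read kinetically for 180 s after compound addition against dopamine controls.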
D2 ag-2 – agonists of human D2 dopamine receptor (beta-arrestin). 360,000 compounds, 0.084% hits. P14416. activation, % (no concentration beside the values). AID 624465. DiscoveRx PathHunter D2 beta-arrestin, luminescence, 90 min; 100% = 57 uM dopamine signal; in the data active = activation above about 40%; inconclusive = between about 15% and that limit
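DiscoveRx PathHunter D2 beta-arrestin cells (2,100/well) attached overnight, then compound-stimulated 90 min at 37 C in HBSS/10 mM HEPES/0.1% Tween-20 buffer; beta-galactosidase complementation read by luminescence after 1 h at ambient temperature. Dopamine 57 uM final (EC100) as control.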
D2 antag – D2 dopamine receptor (human) antagonism; P14416; HEK293 TREx D2 cells, calcium flux, dopamine EC80; inhibition, % at 10 µM; 340,000 compounds, 2% hits; in the data active = inhibition above about 30%; inactive = below that, where a call was filed; note: 0% is about no effect
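Inhibition of EC80 dopamine-driven calcium flux, recorded kinetically, defines activity here; cells are a tetracycline-induced HEK293 T-REx line expressing force-coupled D2.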
D2 PAM-1 – positively modulates the human D2 dopamine receptor allosterically. P14416. HEK293 T-REx D2, calcium flux, EC20 dopamine potentiation. potentiation, % at 10 µM. 340,000 compounds, 0.34% hits. AID 485347;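 active = potentiation over 3 SD above the plate norm, cut at about 30% in these data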; note: 0% is about no effect
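Using a no-wash calcium dye in inducible, force-coupled HEK293 Trex cells expressing D2, we tracked fluorescence each second for 180 s after compound, then for 180 s after EC20 dopamine to detect augmented signalling.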
D2 PAM-2 – positive allosteric modulators of human D2 dopamine receptor. AID 624464. DiscoveRx D2 beta-arrestin cells, luminescence, 90 min; 100% = 57 uM dopamine signal. P14416. potentiation, % (no concentration beside the values). 360,000 compounds, 0.23% hits; in the data active = potentiation above about 50%; inconclusive = mostly about 30% to 49%
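PathHunter D2 cells, attached overnight at 37 deg C, received compound in DMSO plus dopamine at EC20 (50 nM final) for 90 min at 37 deg C. Beta-arrestin recruitment was read as luminescence after 1 h with detection reagent at ambient temperature.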
An asterisk follows results filed as active; ? = inconclusive; · = not tested or not shown. Most compounds without a hit are left out; they make up all but 2.4% or so of the library.

SMILES	D2 ag-1	D2 ag-2	D2 antag	D2 PAM-1	D2 PAM-2
O=C(C[N+]12CCC(CC1)C(OC(=O)c1ccccc1)C2)c1ccc([N+](=O)[O-])cc1 (stereo not drawn)	-1	0	33*	4	-2
O=[N+]([O-])c1ccc(NCc2ccc(Cl)cc2)c2ccncc12	0	5	12	-3	-1
C1=C(c2c[nH]c3ccccc23)CCN(Cc2ccccc2)C1	0	-19	70*	-21	6
CCCN1CCc2cc(O)cc3c2[C@H]1Cc1ccc(O)c(O)c1-3	·	241*	·	·	129*
FC(F)(F)c1ccc2c(c1)N(CCCN1CCN(CCCl)CC1)c1ccccc1S2	1	-2	75*	-26	-44
CC1(C)Cc2c(sc3c2C(=O)NC(c2cccnc2)N3)CO1 (stereo not drawn)	1	-3	69*	·	-4
Cc1ccc(-c2cc(-c3ccccc3)cc(-c3ccccc3)[n+]2-c2ccccc2)cc1	2	11	38*	-3	11
Cc1cccc(CN2CCN(Cc3ccc(Cl)cc3)CC2)c1	-1	-4	4	11	-47
CCN1CC=C(c2c[nH]c3ccccc23)CC1	0	-3	83*	-21	-38
Cc1ccc(S(=O)(=O)N2CCCCC2)cc1NC(=O)CN1CC=C(c2ccccc2)CC1	0	-4	4	-6	-11
Cc1ccc(-n2c(/C=C/c3ccccc3)nc3ccccc3c2=O)cc1C	1	·	·	-13	·
COc1ccc(NC(=O)c2cccn(Cc3ccc(Cl)cc3)c2=O)c(OC)c1	1	·	·	·	·
COC(=O)C1=C(c2ccc(F)cc2OCc2ccccc2)C[C@@H]2CC[C@H]1N2C(=O)NC1CCN(Cc2ccccc2)CC1	0	-4	26	-19	-17
CCOc1ccc(CN2C(=O)c3ccccc3Sc3ccc(C(=O)N4CCC5(CC4)OCCO5)cc32)cc1	0	·	·	0	·
Cc1cc(-n2c(/C=C/c3cccs3)nc3ccccc3c2=O)ccc1Br	1	·	·	9	·
CCN1CCN(c2ccc(NC(C)=O)cc2Cl)CC1	0	-4	42*	9	-5
CCN(CC)c1ccc(/C=C/[N+](=O)[O-])cc1	57*	-4	1	-7	4
O=C1Nc2ccccc2Sc2ccccc21	0	-3	2	-1	-1
CCN1CCN(c2ccc(N)c(C)c2)CC1	0	-2	49*	-9	-12
CCCCOCCCn1c(N)c(C(=O)OC(C)COC)c2nc3ccccc3nc21 (stereo not drawn)	-2	-8	-13	-2	-29
COc1ccc(NC(=O)CCc2nc(C3=CCN(Cc4cccc(Cl)c4)CC3)no2)cc1OC	0	·	·	12	·
NCCc1c[nH]c2ccc(F)cc12	5	·	95*	-28	·
O=C1NC(=O)N(c2ccccc2F)C(=O)/C1=C/c1ccc(Sc2nc3ccccc3[nH]2)o1	19	-5	44*	10	-6
Cc1ccc(-n2c(/C=C\c3ccc(F)c(F)c3)nc3ccccc3c2=O)c(C)c1	·	·	·	15	·
Cc1ccccc1C1=NCC(=S)Nc2ccc(Cl)cc21	-1	-7	41*	-1	-24
SMILES	D2 ag-1	D2 ag-2	D2 antag	D2 PAM-1	D2 PAM-2
Fc1ccccc1CCNCc1cccc2ccccc12	0	-4	31*	-33	-35
CN1CC[C@]2(c3cccc(O)c3)Cc3nc4ccccc4cc3C[C@H]2C1	-1	·	40*	-7	·
COc1ccc(-n2c(/C=C\c3ccccc3F)nc3ccccc3c2=O)cc1OC	0	·	·	-7	·
CCC1(c2ccccc2)C(=O)N(C)C(=O)N(C)C1=O	1	2	34*	-15	-6
CCCCC1(CCCC)C(=O)NC(=Nc2cccc(C)c2)NC1=O	0	-3	-17	14	-14
c1ccc2c(c1)Nc1ccccc1S2	2	?	-13	4	68*
CC(C)N1CCN(c2ccc(O)cc2)CC1	1	10	15	-27	-11
COc1ccccc1-c1nn2c(=O)cc(CN3CCN(C(=O)COc4ccccc4Cl)CC3)nc2s1	0	·	·	-10	·
O=C1CC(c2ccc(C(F)(F)F)cc2)c2c(c3ccccc3oc2=O)O1 (stereo not drawn)	0	·	·	-2	·
O=C(Nc1ccc(F)c([N+](=O)[O-])c1)c1cccn(Cc2ccccc2)c1=O	1	·	·	10	·
O=C(CCCN1CCC(n2c(=O)[nH]c3ccccc32)CC1)c1ccc(F)cc1	0	1	77*	-14	-27
Fc1ccc(C(OCCN2CCCC2)c2ccc(Br)cc2)cc1 (stereo not drawn)	4	0	47*	-23	-16
CC1CN=C(NCc2ccncc2)S1 (stereo not drawn)	0	-3	2	-4	24
O=C(Nc1ccon1)c1cccn(Cc2cccc([N+](=O)[O-])c2)c1=O	0	·	·	20	·
CC1CCN(C(=O)COC(=O)c2cn(C)c3ccccc23)CC1	0	-1	3	-18	-4
COc1ccccc1N1CCN(Cc2ccccc2F)CC1	6	-1	81*	-27	5
CN(CCc1nnc(N)s1)[N+](=O)[O-]	3	-3	48*	2	2
CC/C(=N\Nc1cccc2ccccc12)c1c(O)[nH]c(=O)[nH]c1=O	1	?	-6	8	55*
CCCCCc1nc2ccccc2c(=O)n1-c1ccc(C)cc1	-1	·	·	9	·
CN1C(=O)N(C)C(=O)C2(Sc3ccccc3C2=O)C1=O	0	-2	-9	-2	-5
CCOC(=O)c1ccc(N2C(=O)CC(N3CC=C(c4ccc(F)cc4)CC3)C2=O)cc1 (stereo not drawn)	-1	-1	-9	1	-1
CCN1CCN(Cc2cc(C(C)(C)C)c(O)c(C(C)(C)C)c2)CC1	-1	·	46*	-23	·
O=[N+]([O-])c1ccc(N2CCCCC2)c2ncccc12	0	-2	-26	16	-8
Cc1ccc(Cn2cccc(C(=O)Nc3ccc(C)c(Cl)c3)c2=O)cc1	-2	·	·	12	·
COc1ccc(-c2nc(CN3C(=O)CN=C(c4ccccc4Cl)c4cc(Cl)ccc43)c(C)o2)cc1OC	7	·	·	-3	·
SMILES	D2 ag-1	D2 ag-2	D2 antag	D2 PAM-1	D2 PAM-2
COc1ccc(CNC(=O)CCC(=O)N2C[C@H]3C[C@H](C2)c2cccc(=O)n2C3)cc1OC	0	-3	36*	-2	-26
c1ccc(CNCCc2c[nH]c3ccccc23)cc1	9	5	61*	-31	-4
O=[N+]([O-])c1ccc(N2CCCCCC2)c2nonc12	85*	-4	11	-20	-8
Cc1cccc(N=C2c3cc([N+](=O)[O-])ccc3-c3c2cc([N+](=O)[O-])cc3[N+](=O)[O-])c1	·	10	·	·	109*
Cc1ccccc1-c1nc(CN2C(=O)CN=C(c3ccccc3)c3ccccc32)c(C)o1	9	·	·	-3	·
CN1CCN(c2ccc([N+](=O)[O-])c(NCc3ccco3)c2)CC1	-1	-2	53*	-18	-43
